{
  "source": "paper PMC7819943",
  "about": "“Rice protein-binding microarrays: a tool to detect cis-acting elements near promoter regions in rice”",
  "note": "In all, about 39,000 sequences were measured (“fluorescence intensity (a.u.)”: median about 4,300, highest 2% from about 39,000 on). The list comes from a sample in which the highest values are over-represented; it also holds similar and randomly drawn sequences.",
  "data": [
    {"target": "T1, OsSMF1 (Oryza sativa, UniProt Q6ZLB0 1-436)", "T1 sequence": "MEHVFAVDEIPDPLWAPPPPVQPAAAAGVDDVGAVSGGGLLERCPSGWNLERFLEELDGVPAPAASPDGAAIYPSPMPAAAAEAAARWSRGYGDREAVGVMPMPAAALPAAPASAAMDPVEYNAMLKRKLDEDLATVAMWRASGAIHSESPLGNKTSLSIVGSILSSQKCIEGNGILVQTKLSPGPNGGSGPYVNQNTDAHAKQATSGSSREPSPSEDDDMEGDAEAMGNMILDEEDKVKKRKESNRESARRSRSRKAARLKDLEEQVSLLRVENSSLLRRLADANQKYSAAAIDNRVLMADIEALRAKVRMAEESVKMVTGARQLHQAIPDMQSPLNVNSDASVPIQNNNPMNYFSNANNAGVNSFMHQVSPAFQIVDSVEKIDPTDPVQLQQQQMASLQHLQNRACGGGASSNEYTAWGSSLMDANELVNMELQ", "assay": "protein-binding microarray (RPBM); PBS, 2% BSA, 51.3 ng/ul salmon testes DNA, 50 uM zinc acetate, 200 nM TF, 25 C, 1 h; high values mean tight binding", "details": "protein: recombinant; tags: N-terminal polyhistidine and DsRed monomer fusion (pET32a); chain copies: 2; label: CyDye5-dUTP incorporated in the synthesized complementary strand; 3' TTTTT single-stranded linker to array surface; dsDNA, one strand shown", "how_it_was_run": "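The binding signal for each feature is its fluorescence intensity in arbitrary units. An Axon 4000B scanner was used to read a custom Agilent array that had been made double-stranded with Cy5-dUTP primer extension, blocked with 2% BSA, incubated at 25 °C for 1 h with 200 nM protein in PBS, 2% BSA, salmon testes DNA and 50 µM zinc acetate, and washed. The protein was an N-terminal polyhistidine–DsRed transcription factor fusion from E. coli BL21-CodonPlus, purified on Ni–NTA.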", "values": [
      {"sequence": "CAGGGCAGCGGCAGGTGGGGAGGAGGCCGGCGGGTCGGCGCGGAGTCACCTAGTGCAG", "binding signal": "3470 fluorescence intensity (a.u.)"},
      {"sequence": "CAGGCCAGAACAACTGCTCGGCCCGATAGGAGGGCCTACTCGGAGTCACCTAGTGCAG", "binding signal": "55800 fluorescence intensity (a.u.)"},
      {"sequence": "TCCGAACATCCGCGTGTCTGCTTCTGCGCCAGCCCGAGCCCGGAGTCACCTAGTGCAG", "binding signal": "44300 fluorescence intensity (a.u.)"},
      {"sequence": "GGCGGCGTTCGCGGCGGCGACGTGGGCGTACCTGACGGCGCGGAGTCACCTAGTGCAG", "binding signal": "3590 fluorescence intensity (a.u.)"},
      {"sequence": "GTGAGAGAAGCCGCCTTGGATGATGTCAACCATGGTGGCGCGGAGTCACCTAGTGCAG", "binding signal": "6930 fluorescence intensity (a.u.)"},
      {"sequence": "CAGACAGACACAGAGAGATCGATATCAACATGCTTTAGTCCGGAGTCACCTAGTGCAG", "binding signal": "3710 fluorescence intensity (a.u.)"},
      {"sequence": "CTAGGTCAACACCGCCATGTCAGCGCCACGTCAGCGAAACCGGAGTCACCTAGTGCAG", "binding signal": "28700 fluorescence intensity (a.u.)"},
      {"sequence": "AATATTTACATTACTAAATTAGTTTTATTAAATTAATAATCGGAGTCACCTAGTGCAG", "binding signal": "19800 fluorescence intensity (a.u.)"},
      {"sequence": "TTTCCCCGGTGGATCGTGTTCGGACACGTCGCGGCCCCTCCGGAGTCACCTAGTGCAG", "binding signal": "6200 fluorescence intensity (a.u.)"},
      {"sequence": "CCGGAAAATCTATCTGTGCTTATAAATAGCCATTATCCAACGGAGTCACCTAGTGCAG", "binding signal": "57400 fluorescence intensity (a.u.)"},
      {"sequence": "TGCATAAGTGTCCGTACCAGTACGGTCAGAGTGACATATGCGGAGTCACCTAGTGCAG", "binding signal": "3770 fluorescence intensity (a.u.)"},
      {"sequence": "AGTGCTAGTCATCACTGTATTAGATTTAGGAATCTCTTCTCGGAGTCACCTAGTGCAG", "binding signal": "3600 fluorescence intensity (a.u.)"},
      {"sequence": "TGTTTACGTCCAACGTTTAACCGCTCGTCTTATTTGAAATCGGAGTCACCTAGTGCAG", "binding signal": "21000 fluorescence intensity (a.u.)"},
      {"sequence": "GAACATATCACATGCTCATATCAAAATTTATAATATTAAACGGAGTCACCTAGTGCAG", "binding signal": "35200 fluorescence intensity (a.u.)"},
      {"sequence": "ACAAACTTCCAACTTTTCTATCACATCGTTCCAATTTCAACGGAGTCACCTAGTGCAG", "binding signal": "22100 fluorescence intensity (a.u.)"},
      {"sequence": "CCTAGCCCTCCTCCTACTCCTCTGCAATGGTAGATTGCGCCGGAGTCACCTAGTGCAG", "binding signal": "47700 fluorescence intensity (a.u.)"},
      {"sequence": "AAATTTGTACCATCTTGTTGTCCATCATTCTTGACAAGAGCGGAGTCACCTAGTGCAG", "binding signal": "3280 fluorescence intensity (a.u.)"},
      {"sequence": "CAGTGTTACATCATCGACCGGTTATCATCTTTGTTTCGATCGGAGTCACCTAGTGCAG", "binding signal": "3580 fluorescence intensity (a.u.)"},
      {"sequence": "ACCACATCCACTGCCGCGCCACGCCTCTCGGCCGCCACACCGGAGTCACCTAGTGCAG", "binding signal": "3770 fluorescence intensity (a.u.)"},
      {"sequence": "CTCCCGCCGTGGCACGCGCGACGTGCCGCGTGCGCACAGGCGGAGTCACCTAGTGCAG", "binding signal": "46800 fluorescence intensity (a.u.)"},
      {"sequence": "GGGCTCCATAATAGAGTGCCACACTAGCATGTTACGATATCGGAGTCACCTAGTGCAG", "binding signal": "3510 fluorescence intensity (a.u.)"},
      {"sequence": "AAACAACCAACTTTGCCTGCAAAACGGCAAAGAGATTAACCGGAGTCACCTAGTGCAG", "binding signal": "3920 fluorescence intensity (a.u.)"},
      {"sequence": "ACTAATTGTGGCCATGTTCATCGTGCAGTTCCTTGGATCTCGGAGTCACCTAGTGCAG", "binding signal": "17300 fluorescence intensity (a.u.)"},
      {"sequence": "AAACCCGGAGAGAGTGGTGTTCGTGGACGTCACCCCATTTCGGAGTCACCTAGTGCAG", "binding signal": "4440 fluorescence intensity (a.u.)"},
      {"sequence": "CTGGGAAATAGTGCTGCAGAGTCACTAGTTAGATCGAAATCGGAGTCACCTAGTGCAG", "binding signal": "3980 fluorescence intensity (a.u.)"},
      {"sequence": "AACTTCTCAATGTGTGGCCCCGAGCTGTGGCTTCACAGCTCGGAGTCACCTAGTGCAG", "binding signal": "63300 fluorescence intensity (a.u.)"},
      {"sequence": "TGTGTTCCCTTTCGGTACGTTGTATTTCGACCCTGACGTTCGGAGTCACCTAGTGCAG", "binding signal": "42700 fluorescence intensity (a.u.)"},
      {"sequence": "AGAGAGCAGTGGAGTGCTGTCAGCCGTTGGATGGCCATCCCGGAGTCACCTAGTGCAG", "binding signal": "3400 fluorescence intensity (a.u.)"},
      {"sequence": "TGGATAAGGATGTGTGAGACGTGTGATCTTTACTTGTTGGCGGAGTCACCTAGTGCAG", "binding signal": "3980 fluorescence intensity (a.u.)"},
      {"sequence": "GGAGTAGATATTATCACTAGCTAGTCACACGGACACAGTGCGGAGTCACCTAGTGCAG", "binding signal": "4900 fluorescence intensity (a.u.)"},
      {"sequence": "ATAAATAGAATGCTGACTGGACTGCCACGCGTACGCCATGCGGAGTCACCTAGTGCAG", "binding signal": "22000 fluorescence intensity (a.u.)"},
      {"sequence": "TAGGGGAGCCTCGACACGACGCCGCTGGCGTGGCGCGTCCCGGAGTCACCTAGTGCAG", "binding signal": "9370 fluorescence intensity (a.u.)"},
      {"sequence": "TGGAGGTTATGAATCATACTCGGACGATAGTTAAGGGAGTCGGAGTCACCTAGTGCAG", "binding signal": "49700 fluorescence intensity (a.u.)"},
      {"sequence": "TGCAGCCGCCGACGCGGCGCGCCGACGCGATCTGAAACCCCGGAGTCACCTAGTGCAG", "binding signal": "3940 fluorescence intensity (a.u.)"},
      {"sequence": "GGAAAGTGGACAATTAAATCAAGCGATGATGTGGATGTGGCGGAGTCACCTAGTGCAG", "binding signal": "5830 fluorescence intensity (a.u.)"},
      {"sequence": "GCGGTTTCCTAGTTGACTGACCAAACAATTCATATATATTCGGAGTCACCTAGTGCAG", "binding signal": "6140 fluorescence intensity (a.u.)"},
      {"sequence": "TGGGAGAGGGTAGTAGGTGGGCCGAGGTACACACGTGGGGCGGAGTCACCTAGTGCAG", "binding signal": "5560 fluorescence intensity (a.u.)"},
      {"sequence": "GCAGTATATGTGTGTGTGCTTTCTTTTGGGATAGAGTCTGCGGAGTCACCTAGTGCAG", "binding signal": "3460 fluorescence intensity (a.u.)"},
      {"sequence": "GAATTTATGGTTGAATACTTAACTTAAAATCCAAGGAACCCGGAGTCACCTAGTGCAG", "binding signal": "3220 fluorescence intensity (a.u.)"},
      {"sequence": "GGCTTCGCCGACGGTGGCTCGGGCGACGGCGATGCTGGGGCGGAGTCACCTAGTGCAG", "binding signal": "58600 fluorescence intensity (a.u.)"},
      {"sequence": "TGTGCTCAGCCTTAATTAATTAATCGAGCGAGTCATAAGCCGGAGTCACCTAGTGCAG", "binding signal": "3460 fluorescence intensity (a.u.)"},
      {"sequence": "ATCTCCATCTGGCGAGCAGAGGCCGGGGAGGGAGGGGCGCCGGAGTCACCTAGTGCAG", "binding signal": "3870 fluorescence intensity (a.u.)"},
      {"sequence": "AATTGATCTTCAGAGCCCACGTAGGTATTAGACTTTCCTACGGAGTCACCTAGTGCAG", "binding signal": "6290 fluorescence intensity (a.u.)"}
    ]}
  ]
}
